About 79,000 compounds went through this panel and 15% of them were active in at least one assay; those are over-represented in the sample as a whole. The source made the active and inactive calls. Cut-off read from the data, not from the text of the source: active = growth inhibition above about 70%; inactive = the rest. Where a SMILES comes first, the peptide text is derived from it. Bridges are numbered along the chain shown (N, C = ends). [ ]: non-standard residue; d: D form. The star is where a group is joined. PhAc = O=C(Cc1ccccc1)*
Key:
[1] = NCI Yeast Anticancer Drug Screen. Data for the rad50 strain (AID 155);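 note: 0% = growth of vehicle-only cultures of the same strain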; conditions: S. cerevisiae rad50 strain growth inhibition; at 50.0 µM; hits give high values
Outline: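 Genetically altered yeast (DNA repair pathway); compound treatment; growth inhibition vs vehicle ctrl.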

[2] = NCI Yeast Anticancer Drug Screen. Data for the mec2-1 strain (AID 157); conditions: S. cerevisiae mec2-1 strain, at 50.0 µM, hits give high values
Outline: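 Using mec2-1 yeast: add compound, measure growth, express inhibition versus vehicle-treated cultures.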

[3] = NCI Yeast Anticancer Drug Screen. Data for the sgs1 mgt1 strain (AID 161);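 note: 0% = growth of cultures given vehicle only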; conditions: S. cerevisiae sgs1 mgt1 strain, at 50.0 µM, hits give high values
Outline: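 Growth of a repair-deficient yeast mutant was monitored after compound treatment and expressed as inhibition relative to vehicle-treated cultures.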

[4] = NCI Yeast Anticancer Drug Screen. Data for the cln2 rad14 strain (AID 165);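 note: 0% = growth equal to vehicle treated cultures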; conditions: S. cerevisiae cln2 rad14 strain, at 50.0 µM, hits give high values
Outline: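 Yeast strain cln2 rad14, bearing defects in cell cycle control and DNA repair, serves as the test system; values reflect growth inhibition compared with vehicle.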

[5] = NCI Yeast Anticancer Drug Screen. Data for the bub3 strain (AID 167); conditions: S. cerevisiae bub3 mutant strain, at 50.0 µM, hits give high values
Outline: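 Yeast carrying a defined mutation is treated with each compound, and growth is compared with that of vehicle-exposed cells to give inhibition.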

[6] = NCI Yeast Anticancer Drug Screen. Data for the mlh1 rad18 strain (AID 175); conditions: S. cerevisiae mlh1 rad18 strain growth inhibition; at 50.0 µM; hits give high values
Outline: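 Steps: expose repair-defective yeast to compound; measure growth; express inhibition against vehicle-treated controls.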

Measured: growth inhibition

N#C/C(=C\c1c[nH]c2ccccc12)C(=O)c1ccc(O)c(O)c1
inactive: [1] -6.55% | [2] 0.25% | [3] -20.6% | [4] 18.1% | [5] 2.95% | [6] -6.95%

COc1ccc(/C=C2/C(=O)N(C(=O)c3ccc(Cl)cc3)N=C2C)cc1OC
inactive: [1] -18.7% | [2] -36.9% | [3] -32.6% | [4] -3.55% | [5] -17.1% | [6] -35.5%

O=C(O)Cc1ccccc1Cl
inactive: [1] 24.4% | [2] 32.1% | [3] 6.55% | [4] -23.9% | [5] 14.8% | [6] 17.9%

CCO/N=C(\C(=O)NO)c1ccccc1
inactive: [1] -6.35% | [2] 1.6% | [3] 1.5% | [4] -24.4% | [5] -1.9% | [6] 13.2%

CCOC(=O)c1cn(CC)c2cc(-n3cccc3)c(F)cc2c1=O
inactive: [1] 46.6% | [2] 27.6% | [3] 48.1% | [4] 39.5% | [5] 27% | [6] 49.9%

N#CCC(=O)N1CCCCC1
inactive: [1] -8.3% | [2] -12.1% | [3] 9.9% | [4] -3.15% | [5] 3.1% | [6] -19.8%

C=CCOC(=O)Nc1cccc(O)c1
inactive: [1] 16.9% | [2] -5.95% | [3] 3.2% | [4] -57.6% | [5] -29.6% | [6] 1.4%

Nc1ccc(O)cc1
inactive: [1] 15.2% | [2] 7.5% | [3] 39% | [4] 9.35% | [5] 3.45% | [6] 14.9%

Cn1nnn2c(-c3ccccc3)nnc12
inactive: [1] 15.4% | [2] -2.45% | [3] -5.45% | [4] -10.8% | [5] 0.8% | [6] -5.3%

O=C(O)[C@@H]1[C@H](C(=O)O)[C@H](C(=O)O)C[C@@H]1C(=O)O
inactive: [1] 6.2% | [2] -33.9% | [3] -24.9% | [4] -1.85% | [5] -69% | [6] 20.1%

CN(C)CCCNc1ccc2nnn3c4ccc([N+](=O)[O-])cc4c(=O)c1c23
active: [6] 80%
inactive: [1] 68.8% | [2] 35% | [3] 45.8% | [4] 55.1% | [5] 65.7%

Nc1[nH]c(=S)[nH]c(=O)c1N=O
inactive: [1] -2.75% | [2] -2.55% | [3] -5.75% | [4] -14.7% | [5] -4.1% | [6] 3.95%

CCC1CN1C(=O)c1cc(C(=O)N2CC2CC)cc(C(=O)N2CC2CC)c1 (configuration not stated)
inactive: [1] 3.2% | [2] 15.7% | [3] 5.5% | [4] 24.3% | [5] -5.75% | [6] 20%

N#CC1(c2ccc(Cl)cc2)CCC1
inactive: [1] 11.7% | [2] 6.15% | [3] 19.8% | [4] 19.9% | [5] 27.5% | [6] 8.6%

Nc1c2ccccc2nc2c(C(=O)Nc3ccc(S(N)(=O)=O)cc3)cccc12
inactive: [1] 16.4% | [2] -8.9% | [3] -1.45% | [4] 19% | [5] -2.45% | [6] 1.05%

C#CC1(O)CCCCCCCCC2(CCCCCCCC1)OCCO2
inactive: [1] -10.7% | [2] -10.8% | [3] -18.2% | [4] 13.7% | [5] -5.85% | [6] 1.25%

CCC(=O)Nc1cc([N+](=O)[O-])cc([N+](=O)[O-])c1
inactive: [1] 8.1% | [2] -7.3% | [3] -13.3% | [4] -32.5% | [5] -36.9% | [6] -23.6%

N#C/C(=C\c1ccc(C#N)cc1)C(=O)O
inactive: [1] -16.6% | [2] -3.1% | [3] -30% | [4] 2.75% | [5] -14.4% | [6] 9.55%

CC(C)C(=O)c1ccccc1Cl
inactive: [1] 2.85% | [2] -7.05% | [3] -2.45% | [4] -0.35% | [5] 2.7% | [6] -8%

CN1CCC(CNc2ccccc2)CC1
inactive: [1] 3.6% | [2] -0.5% | [3] 6.05% | [4] -20.5% | [5] 14.5% | [6] 3.45%

CCC(=O)C(C)C1(C(=O)OC)NC(=S)NC(=O)C1C#N (configuration not stated)
inactive: [1] 5.4% | [2] -4.75% | [3] -15.8% | [4] -6.4% | [5] -22.1% | [6] -6.1%

S=C(Nc1ccccc1)Nc1ccccn1
inactive: [1] 10.1% | [2] -29.6% | [3] 4.05% | [4] -30.8% | [5] -4.35% | [6] 4.25%

CCCc1c(C(=O)O)c(-c2cccc3ccccc23)c(CCC)c2c1-c1cccc3cccc-2c13
inactive: [1] 54.5% | [2] 35% | [5] 30.2%
active: [3] 76% | [4] 71.2% | [6] 73.5%

CC(=O)Nc1ccc(-c2nnc(SCC(=O)Nc3ccccc3C)o2)cc1
inactive: [1] -6.55% | [2] -5.25% | [3] -19.9% | [4] 4.65% | [5] -8.55% | [6] -18.1%

CCN(CCC#N)c1cccc(C)c1
inactive: [1] -12.2% | [2] 1.6% | [3] -5.75% | [4] 9.8% | [5] -16.8% | [6] -7.55%

O=C(Cc1ccccc1)N[C@@H]1COC(=O)[C@@H]2CCCN2C(=O)[C@@H]2CCCN2C1=O (PhAc-[dS]-Pro-Pro; ester 1-C)
inactive: [1] -33.4% | [2] 5.85% | [3] -17.2% | [4] 27.4% | [5] -1.7% | [6] -8.95%

Cc1ccc(N=Nc2ccc(C)cc2NC(=O)Nc2cc([N+](=O)[O-])ccc2F)cc1
inactive: [1] 13.4% | [2] -16.1% | [3] -4.6% | [4] -5.9% | [5] -4.3% | [6] -5.4%

Cc1cc2ccccc2c[n+]1C1CCc2ccccc2C1=O (configuration not stated)
inactive: [1] 7.1% | [2] 5.6% | [3] 30.6% | [4] 24% | [5] 3.4% | [6] 20.2%

CCc1cccc(CC)c1NC(=O)/C=C/C(=O)O
inactive: [1] -12.6% | [2] 3.45% | [3] -4.75% | [4] -46.6% | [5] -4.2% | [6] 4.1%

COc1cccc2c1[C@H]1CO[C@H]3C4C[C@H](C(=O)O)C([C@@H](C2)N13)N4C (some centres not stated)
inactive: [1] 3.25% | [2] 4.4% | [3] 8.35% | [4] -12.1% | [5] -4.7% | [6] -2.5%

CCOC(=O)c1[nH]c(CC(=O)O)c(C(=O)OCC)c1C
inactive: [1] -6.8% | [2] 3% | [3] 9% | [4] -44.9% | [5] 3.9% | [6] 5.1%

CC1(CC2(c3ccccc3)NC(=O)NC2=O)NC(=O)NC1=O (configuration not stated)
inactive: [1] -0.55% | [2] -19.6% | [3] 0.9% | [4] 10.6% | [5] 11.8% | [6] 5.65%

Cc1ccc2c(c1)C(=O)C1(C2)Cc2ccc(C)cc2C1=O
inactive: [1] -53% | [2] -45.9% | [3] 4.05% | [4] -3.45% | [5] 5.45% | [6] -24.9%

CCC1(CN(C)C)CC/C(=C\c2ccc(OC)c(OC)c2)C1=O (configuration not stated)
inactive: [1] 13.2% | [2] 0% | [3] -1.25% | [4] 15.9% | [5] 7.8% | [6] 25.2%

CCCCN(CCCC)CC(O)c1cc(-c2cc(C(O)CN(CCCC)CCCC)c3ccccc3n2)nc2ccccc12 (configuration not stated)
inactive: [1] 50.9% | [2] -8.2% | [3] 46.1% | [4] -6.85% | [5] 5.3% | [6] 32.4%

COC(=O)C1=C(O)/C(=C\c2ccccc2)NC1=O
inactive: [1] 9.35% | [2] -11.3% | [3] -12.9% | [4] -40.4% | [5] -17.8% | [6] -5.7%

CC(=O)NCC(=O)O
inactive: [1] 3.7% | [2] -8.75% | [3] -35.1% | [4] -7.1% | [5] -9.6% | [6] -10.1%

CC1OC1P(=O)(O)O (configuration not stated)
inactive: [1] 16.6% | [2] -5.9% | [3] -4.55% | [4] 1.7% | [5] -3.3% | [6] -6.55%

CC(=O)OC1CC(O)C23COC(O)C1(C)C2CC(O)C1(C)C3C(=O)C(O)C2(C)C(c3ccoc3)CC3OC321 (configuration not stated)
inactive: [1] -9.9% | [2] 2.75% | [3] -11.3% | [4] 0.2% | [5] -2.2% | [6] -37.7%

CCC(C)OC(=O)CC(c1ccccc1)N1CCCCC1 (configuration not stated)
inactive: [1] 7.5% | [2] -10.4% | [3] 3% | [4] -26.4% | [5] -0.65% | [6] -4.5%

O=CC(Cc1ccccc1)C(=O)CCc1ccccc1.[Cu+2] (configuration not stated)
inactive: [1] 40.1% | [2] 13.9% | [3] 4.95% | [4] -48.6% | [5] 0.4% | [6] 2.55%

C#CC(C)(C)Oc1cc(O)c2c(=O)c3ccccc3n(C)c2c1
inactive: [1] -7.9% | [2] -0.35% | [3] 12.2% | [4] 5.3% | [5] 0.2% | [6] 0%

Source: PubChem BioAssay (NCI)
